Experimental findings from PubChem BioAssay (NCI) are described below.

This is part of a sample that, as a whole, favours compounds with a hit. Of some 79,000 tested, about 15% had one in any assay. Values without a mark were called inactive. Calls of active or inactive are those of the source. No stated cut-off is given here; in the data, active means growth inhibition above about 70%; inactive means the rest.

Test [1] is described as follows: NCI Yeast Anticancer Drug Screen. Data for the rad50 strain (AID 155).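 Further: 0% = growth of vehicle-only cultures of the same strain.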 To be noted: S. cerevisiae rad50 strain growth inhibition, stronger effect = higher value. An outline of the steps: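 Inhibition values express reduced yeast growth in compound-treated cultures relative to vehicle-treated controls.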
Test [2] is described as follows: NCI Yeast Anticancer Drug Screen. Data for the mec2-1 strain (AID 157). Conditions: S. cerevisiae mec2-1 strain, stronger effect = higher value. An outline of the steps:
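Vehicle-treated cultures served as reference for growth inhibition of compound-exposed mec2-1 yeast.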

The nature of test [3]: NCI Yeast Anticancer Drug Screen. Data for the sgs1 mgt1 strain (AID 161).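 Further: 0% = growth of cultures given vehicle only.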 To be noted: S. cerevisiae sgs1 mgt1 strain, stronger effect = higher value. An outline of the steps:
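Test agents were incubated with a DNA-repair-mutant yeast strain. Growth was then read and compared against vehicle-treated controls.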

Test [4] in a line: NCI Yeast Anticancer Drug Screen. Data for the cln2 rad14 strain (AID 165).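 Further: 0% = growth equal to vehicle treated cultures.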 To be noted: S. cerevisiae cln2 rad14 strain, stronger effect = higher value. An outline of the steps:
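Each compound was tested on cln2 rad14 yeast. Inhibition of growth was calculated against vehicle-exposed controls.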

The nature of test [5]: NCI Yeast Anticancer Drug Screen. Data for the bub3 strain (AID 167). Conditions: S. cerevisiae bub3 mutant strain, stronger effect = higher value. An outline of the steps:
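Steps: expose the mutant yeast strain to compound; grow alongside vehicle-treated cultures; measure growth; express inhibition against the vehicle cultures.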

The nature of test [6]: NCI Yeast Anticancer Drug Screen. Data for the mlh1 rad18 strain (AID 175). To be noted: S. cerevisiae mlh1 rad18 strain growth inhibition, stronger effect = higher value. An outline of the steps: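 Vehicle-treated cultures served as the reference for growth inhibition in a yeast strain carrying DNA damage repair alterations exposed to each compound.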
[7] abbreviates: at 5.0 µM (retest, dose inferred, filed as 0.5).
[8] abbreviates: at 50.0 µM (retest, dose inferred, filed as 5.0).

Take `O=P(OCCCl)(OCCCl)C(Nc1cccc2ccccc12)c1ccccc1` (stereo not given): the growth inhibition is 7% in test [1] (setting [7]); 86% (active) in test [1] (setting [8]); 91% (active) in test [1] (at 50.0 µM); -8% in test [2] (setting [7]); 72% (active) in test [2] (setting [8]); 91.4% (active) in test [2] (at 50.0 µM). In addition, the growth inhibition in test [3] (setting [7]) is 5%; in test [3] (setting [8]), 86% (active); in test [3] (at 50.0 µM) it was 88.5% (active); in test [4] (setting [7]), -1%; in test [4] (setting [8]), 86% (active); in test [4] (at 50.0 µM), 87.5% (active). For the same compound, the growth inhibition in test [5] (setting [7]) was 1%; in test [5] (setting [8]), 87% (active); in test [5] (at 50.0 µM), 86.7% (active); in test [6] (setting [7]) it was 4%; in test [6] (setting [8]), 84% (active); in test [6] (at 50.0 µM), 90.2% (active).

As for `CC(C)(C)C(=O)OCC(=O)c1ccc(-c2ccccc2)cc1`, the growth inhibition in test [1] (setting [7]) was -2%; in test [1] (setting [8]), -6%; in test [1] (at 50.0 µM) it was 11%; in test [2] (setting [7]), -6%; in test [2] (setting [8]) it was -6%; in test [2] (at 50.0 µM), -0.25%. For the same compound, the growth inhibition in test [3] (setting [7]) is -2%; in test [3] (setting [8]), -4%; in test [3] (at 50.0 µM), 13.7%; in test [4] (setting [7]) it was -9%; in test [4] (setting [8]), -13%; in test [4] (at 50.0 µM), -4.6%. Further, the growth inhibition in test [5] (setting [7]) is 73% (active); in test [5] (setting [8]), 86% (active); in test [5] (at 50.0 µM) it was 65%; in test [6] (setting [7]), -4%; in test [6] (setting [8]), -8%; in test [6] (at 50.0 µM), 3.75%.

With `C[C@]12CC[C@H](O)CC1=CC[C@@H]1C2CC[C@]2(C)C(=O)N(N)C(=O)CC12` (stereo not given in full), the growth inhibition was 7% in test [1] (setting [7]); 92% (active) in test [1] (setting [8]); 83.7% (active) in test [1] (at 50.0 µM); -24% in test [2] (setting [7]); 91% (active) in test [2] (setting [8]); 88.3% (active) in test [2] (at 50.0 µM). In addition, the growth inhibition in test [3] (setting [7]) is 16%; in test [3] (setting [8]), 93% (active); in test [3] (at 50.0 µM), 87.8% (active); in test [4] (setting [7]) it was 2%; in test [4] (setting [8]), 92% (active); in test [4] (at 50.0 µM), 88.4% (active). Also, the growth inhibition in test [5] (setting [7]) is 16%; in test [5] (setting [8]), 93% (active); in test [5] (at 50.0 µM) it was 86.7% (active); in test [6] (setting [7]) it was -11%; in test [6] (setting [8]) it was 91% (active); in test [6] (at 50.0 µM), 84.4% (active).

Take `S=c1sc2ccccc2n1C=Nc1ccccc1`: the growth inhibition was -2% in test [1] (setting [7]); 83% (active) in test [1] (setting [8]); 98.9% (active) in test [1] (at 50.0 µM); -5% in test [2] (setting [7]); 97% (active) in test [2] (setting [8]); 98.8% (active) in test [2] (at 50.0 µM). The growth inhibition in test [3] (setting [7]) is -1%; in test [3] (setting [8]), 96% (active); in test [3] (at 50.0 µM), 98.7% (active); in test [4] (setting [7]), -8%; in test [4] (setting [8]), 81% (active); in test [4] (at 50.0 µM) it was 96.2% (active). The growth inhibition in test [5] (setting [7]) was -1%; in test [5] (setting [8]) it was 96% (active); in test [5] (at 50.0 µM), 99.1% (active); in test [6] (setting [7]), -2%; in test [6] (setting [8]), 79% (active); in test [6] (at 50.0 µM), 98.3% (active).

As to `O=C(OC1C=C=CS(=O)(=O)CC#C/C=C\1)c1cnc2ccccc2n1` (stereo not given), the growth inhibition in test [1] (setting [7]) is 15%; in test [1] (setting [8]), 96% (active); in test [1] (at 50.0 µM), 76.9% (active); in test [2] (setting [7]) it was -17%; in test [2] (setting [8]) it was 95% (active); in test [2] (at 50.0 µM), 75.8% (active). Besides, the growth inhibition in test [3] (setting [7]) was -28%; in test [3] (setting [8]), 91% (active); in test [3] (at 50.0 µM), 74.3% (active); in test [4] (setting [7]), 15%; in test [4] (setting [8]) it was 90% (active); in test [4] (at 50.0 µM) it was 78.5% (active). In addition, the growth inhibition in test [5] (setting [7]) is -36%; in test [5] (setting [8]) it was 94% (active); in test [5] (at 50.0 µM), 79.5% (active); in test [6] (setting [7]), 19%; in test [6] (setting [8]) it was 97% (active); in test [6] (at 50.0 µM), 69.3%.

For `CC1CCN(C(=S)NNC(C)c2cc3ccccc3cn2)CC1` (stereo not given), the growth inhibition in test [1] (setting [7]) is 45%; in test [1] (setting [8]), 97% (active); in test [1] (at 50.0 µM), 82.5% (active); in test [2] (setting [7]) it was 60%; in test [2] (setting [8]), 98% (active); in test [2] (at 50.0 µM), 75.7% (active). Besides, the growth inhibition was 80% (active) in test [3] (setting [7]); 97% (active) in test [3] (setting [8]); 88.6% (active) in test [3] (at 50.0 µM); 82% (active) in test [4] (setting [7]); 97% (active) in test [4] (setting [8]); 84.9% (active) in test [4] (at 50.0 µM). Besides, the growth inhibition in test [5] (setting [7]) is 71% (active); in test [5] (setting [8]), 97% (active); in test [5] (at 50.0 µM), 85.8% (active); in test [6] (setting [7]) it was 50%; in test [6] (setting [8]), 96% (active); in test [6] (at 50.0 µM) it was 86.8% (active).

On to `CSC(=S)N/N=C(\C)c1ccc[nH]1`, for which the growth inhibition in test [1] (setting [7]) is -2%; in test [1] (setting [8]), 96% (active); in test [1] (at 50.0 µM) it was 83.8% (active); in test [2] (setting [7]), 0%; in test [2] (setting [8]), 96% (active); in test [2] (at 50.0 µM), 90.8% (active). Moreover, the growth inhibition is 13% in test [3] (setting [7]); 96% (active) in test [3] (setting [8]); 79.7% (active) in test [3] (at 50.0 µM); -13% in test [4] (setting [7]); 92% (active) in test [4] (setting [8]); 72.6% (active) in test [4] (at 50.0 µM). In addition, the growth inhibition is 0% in test [5] (setting [7]); 97% (active) in test [5] (setting [8]); 90.2% (active) in test [5] (at 50.0 µM); 2% in test [6] (setting [7]); 77% (active) in test [6] (setting [8]); 85.7% (active) in test [6] (at 50.0 µM).

With `COc1cc(C2CC(=O)c3ccccc3O2)ccc1O` (stereo not given), the growth inhibition in test [1] (setting [7]) is 0%; in test [1] (setting [8]) it was 98% (active); in test [1] (at 50.0 µM), 89% (active); in test [2] (setting [7]), 10%; in test [2] (setting [8]), 99% (active); in test [2] (at 50.0 µM), 92.7% (active). The growth inhibition in test [3] (setting [7]) is 17%; in test [3] (setting [8]), 98% (active); in test [3] (at 50.0 µM), 92.2% (active); in test [4] (setting [7]), -16%; in test [4] (setting [8]) it was 97% (active); in test [4] (at 50.0 µM) it was 88.7% (active). Besides, the growth inhibition in test [5] (setting [7]) was 26%; in test [5] (setting [8]), 97% (active); in test [5] (at 50.0 µM), 90.7% (active); in test [6] (setting [7]), 15%; in test [6] (setting [8]), 98% (active); in test [6] (at 50.0 µM), 89.5% (active).

For `COc1cccc2c1C(=O)c1c(O)c3c(c(O)c1C2=O)CC(O)(C(C)=O)CC3OC1CC(N/C(C)=C/C(C)=O)C(O)C(C)O1` (stereo not given), the growth inhibition in test [1] (setting [7]) is 91% (active); in test [1] (setting [8]), 95% (active); in test [1] (at 50.0 µM), 88.5% (active); in test [2] (setting [7]), 65%; in test [2] (setting [8]), 98% (active); in test [2] (at 50.0 µM), 90% (active). Further, the growth inhibition in test [3] (setting [7]) was 45%; in test [3] (setting [8]), 98% (active); in test [3] (at 50.0 µM), 88.9% (active); in test [4] (setting [7]) it was 60%; in test [4] (setting [8]), 98% (active); in test [4] (at 50.0 µM), 88.4% (active). The growth inhibition is 69% in test [5] (setting [7]); 98% (active) in test [5] (setting [8]); 85.8% (active) in test [5] (at 50.0 µM); 79% (active) in test [6] (setting [7]); 97% (active) in test [6] (setting [8]); 88.4% (active) in test [6] (at 50.0 µM).

As to `Clc1ccc(OCC(Cn2ccnc2)c2ccc(Cl)cc2)cc1` (stereo not given), the growth inhibition was 74% (active) in test [1] (setting [7]); 91% (active) in test [1] (setting [8]); 99.8% (active) in test [1] (at 50.0 µM); 55% in test [2] (setting [7]); 80% (active) in test [2] (setting [8]); 99.9% (active) in test [2] (at 50.0 µM). Moreover, the growth inhibition in test [3] (setting [7]) was 70% (active); in test [3] (setting [8]) it was 97% (active); in test [3] (at 50.0 µM) it was 99.8% (active); in test [4] (setting [7]) it was 60%; in test [4] (setting [8]), 89% (active); in test [4] (at 50.0 µM), 99.5% (active). Further, the growth inhibition in test [5] (setting [7]) is 73% (active); in test [5] (setting [8]), 98% (active); in test [5] (at 50.0 µM), 99.8% (active); in test [6] (setting [7]), 64%; in test [6] (setting [8]), 97% (active); in test [6] (at 50.0 µM), 99.2% (active).
